Assay [1] deals with T1, Aspartate--tRNA(Asp/Asn) ligase (Mycobacterium tuberculosis (strain ATCC 25618 / H37Rv)) (UniProt P9WFW3).
T1 sequence (whole entry): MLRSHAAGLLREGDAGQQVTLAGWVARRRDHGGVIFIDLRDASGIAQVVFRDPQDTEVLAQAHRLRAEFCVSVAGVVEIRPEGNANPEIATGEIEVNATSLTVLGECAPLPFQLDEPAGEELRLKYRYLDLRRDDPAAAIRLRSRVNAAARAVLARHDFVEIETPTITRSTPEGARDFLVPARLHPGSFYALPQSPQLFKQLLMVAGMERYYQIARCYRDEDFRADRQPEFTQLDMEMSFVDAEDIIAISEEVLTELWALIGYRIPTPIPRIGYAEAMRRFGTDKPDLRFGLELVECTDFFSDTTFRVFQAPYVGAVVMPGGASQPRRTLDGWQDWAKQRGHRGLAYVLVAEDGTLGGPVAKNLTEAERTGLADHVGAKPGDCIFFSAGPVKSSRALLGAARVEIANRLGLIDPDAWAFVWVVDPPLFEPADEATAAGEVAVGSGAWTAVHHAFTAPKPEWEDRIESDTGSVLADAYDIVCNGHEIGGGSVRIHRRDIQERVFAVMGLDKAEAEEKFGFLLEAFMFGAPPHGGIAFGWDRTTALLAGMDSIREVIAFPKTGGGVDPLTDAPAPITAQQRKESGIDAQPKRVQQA
Put plainly: Assay for Asp RNA synthetase-1 from Mycobacterium tuberculosis. The assay is classed as functional. More on the design: scale not given: direction of the effect not stated beside the values. The conditions noted are these: 30 µM.

Assay [2] has as its target Shiga toxin 2 (Escherichia coli O157:H7) (UniProt P09385+P09386). Put plainly: E. coli 0.157:H7 Shiga Toxin SOP - stx2 screening assay. Format: functional. On the set-up: scale not given: direction of the effect not stated beside the values. The settings on record: 30 µM.

Take `COCCn1ccc(NC(=O)Nc2cccnc2)n1`: the results for the Percent Effect in assay [1] and in assay [2] were -2.04% and -43.4%, respectively.

In the case of `CC(O)CN1CCC(CNCc2cccc(Br)c2)CC1` (stereo not given), the Percent Effect in assay [1] is -1.97%; in assay [2], 18.9%.

As to `CO[C@H]1CCN(S(=O)(=O)c2cn(C)cn2)[C@H]1Cc1cnn(C)c1`, the values for the Percent Effect in assay [1] and in assay [2] were 7.16% and 5.54%, respectively.

In the case of `O=C(CCNC(=O)c1ccccc1N1CCOCC1)NC1CCCC1`, the Percent Effect in assay [1] is -1.94%; in assay [2], -19.9%.

In the case of `COc1cccc2c1ccn2CCNC(=O)C(C)C`, the figures for the Percent Effect in assay [1] and in assay [2] were 6.33% and -17%, respectively.

With `CCOC1CCN(C(=O)c2cnn(-c3ccccc3Cl)c2)CC1`, the Percent Effect in assay [1] turned out to be 2.29%; in assay [2] it was 28.9%.

Consider `Cc1cc(C)c2nc(CN3CCCC(c4cc[nH]n4)C3)cc(O)c2c1` (stereo not given), for which the values for the Percent Effect in assay [1] and in assay [2] were 4.05% and 0.0646%, respectively.

For `Cc1cccc(C(=O)N(C)Cc2cc(Br)cs2)n1`, the Percent Effect in assay [1] was -0.0599%; in assay [2], -8.77%.

On to `Cc1cncc(C(=O)N2CCC(Cn3cc(-c4ccsc4)nn3)CC2)c1`, for which the values for the Percent Effect in assay [1] and in assay [2] were -0.792% and -26.5%, respectively.

For `C=Cc1ccc(C(=O)N2CCCC(Nc3ccc(F)cc3)C2)cc1` (stereo not given), the Percent Effect was -0.502% in assay [1] and -4.33% in assay [2].

For `CC(C(=O)NCCOc1ccc2c(c1)OCO2)n1cncn1` (stereo not given), the Percent Effect is -7.68% in assay [1] and -4.93% in assay [2].

Turning to `Cc1cc(C)n(CC2CCCN2C(=O)c2ccc(C(N)=O)cn2)n1` (stereo not given), the Percent Effect is -3.07% in assay [1] and -49.3% in assay [2].

`Cc1noc([C@@H]2CCCN2C(=O)C2CCN(C(=O)C3CCC3)CC2)n1`: the Percent Effect was 6.9% in assay [1] and -35.4% in assay [2].

`CC(Cn1cccn1)NC(=O)NCc1ccccn1` (stereo not given): the results for the Percent Effect in assay [1] and in assay [2] were -4.37% and -30.2%, respectively.

On to `CCN(c1ccc(C(=O)N2CCCC(C)C2)cc1)S(=O)(=O)CC` (stereo not given), for which the Percent Effect in assay [1] is -3.34%; in assay [2], -10.8%.

For the molecule `O=C(c1ccccn1)N1C[C@@H]2CC[C@H](C1)N(C(=O)CCc1ccsc1)C2`, the Percent Effect was 0.446% in assay [1] and -55.7% in assay [2].

For the molecule `CC1(C)CN(C(=O)NCCc2ccn(-c3ccccc3)n2)CCO1`, the Percent Effect in assay [1] is 2.57%; in assay [2], 16.6%.

As to `Cc1ccc(C(=O)N2CCc3c(CNS(C)(=O)=O)cncc3C2)o1`, the Percent Effect in assay [1] was 9.11%; in assay [2] it was -21%.

For the molecule `Cc1ccc(N(C)C2CCN(C(=O)c3ccsc3)CC2)nn1`, the Percent Effect came to 0.243% in assay [1] and 1.6% in assay [2].

On to `CCN1CC(C(=O)NC(C)(C)CNC(=O)OC(C)(C)C)CC1=O` (stereo not given), for which the Percent Effect was found to be 4.36% in assay [1] and 15.4% in assay [2].

As to `Cc1noc(CN2CCOC(CN(C)C)C2)n1` (stereo not given), the Percent Effect in assay [1] was -7.81%; in assay [2], -10.9%.

Consider `O=C(NCCC1=CCCCC1)C1CCN(c2ccc3nncn3n2)CC1`, for which the Percent Effect was -1.42% in assay [1] and -16.7% in assay [2].

`Cc1noc(Cl)c1CCC(=O)N1CCN(c2ncccn2)CC1`: the Percent Effect was -3.2% in assay [1] and 36% in assay [2].

As for `CC(C)c1cc(CNC(=O)N2CCC(Cc3cnn(C)c3)C2)on1` (stereo not given), the Percent Effect in assay [1] was -3.72%; in assay [2] it was 11%.

For `Cc1ccc(CN2C[C@@H]3COC[C@@H](NS(C)(=O)=O)[C@@H]3C2)o1`, the values for the Percent Effect in assay [1] and in assay [2] were 1.98% and -1.23%, respectively.

On to `Cn1cc(NS(=O)(=O)c2ccc(OC(F)(F)F)cc2)ccc1=O`, for which the Percent Effect in assay [1] was 51.5%; in assay [2] it was -3.73%.

Consider `CCc1ncncc1C(=O)N1CCN(Cc2c(C)noc2C)CC1`, for which the Percent Effect in assay [1] is 0.0281%; in assay [2], 36.8%.

Consider `CN(C)C(=O)[C@H]1C[C@@H]2CN(S(=O)(=O)Cc3ccccc3)C[C@H]1O2`, for which the Percent Effect in assay [1] was 3.99%; in assay [2], -3.49%.

For `Cc1nc(CCCNC(=O)C2CC(=O)N(C(C)(C)C)C2)sc1C` (stereo not given), the Percent Effect in assay [1] was -1.3%; in assay [2], -11.5%.

For `COc1ccc(C(=O)NCC(c2cccn2C)N2CCCC2)c(OC)c1` (stereo not given), the Percent Effect in assay [1] was -4.85%; in assay [2], -22.3%.

On to `Cc1cc(C)n(CC2CCCN2CCCS(=O)(=O)N(C)C)n1` (stereo not given), for which the results for the Percent Effect in assay [1] and in assay [2] were 2.38% and 0.632%, respectively.

Take `c1cnc(N2C[C@H]3CCN(c4cccnc4)C[C@H]3C2)nc1`: the Percent Effect in assay [1] was -2.01%; in assay [2], -9.94%.

Turning to `O=S(=O)(CCN1CCOC(Cn2cccn2)C1)C(F)(F)F` (stereo not given), the Percent Effect is 8.08% in assay [1] and 191% in assay [2].

Turning to `Cc1cccc(NC2CCN(C(=O)Nc3cc(C)on3)CC2)n1`, the Percent Effect in assay [1] was -5.71%; in assay [2], -63.5%.

For the molecule `Fc1ccc(-c2nnc(CN3CCCC3Cn3cncn3)o2)cc1` (stereo not given), the Percent Effect in assay [1] was -1.49%; in assay [2], -12.6%.

Consider `Cc1ccc(C#N)cc1NC(=O)NC1CCCN(c2ncccn2)C1` (stereo not given), for which the Percent Effect was 1.97% in assay [1] and -2.85% in assay [2].

Regarding `Cc1nc2c(c(NC3CC3)n1)CCN(C(=O)C(C)(C)O)CC2`, the Percent Effect was 3.74% in assay [1] and -3.14% in assay [2].

Take `CCc1noc(CNc2ccc(C(=O)N3CCCC(C)C3)cc2C)n1` (stereo not given): the Percent Effect was -1.27% in assay [1] and 19.1% in assay [2].

In the case of `O=C1N(c2ccc(F)cc2)Cc2nc(=O)n(Cc3cccc(Cl)c3)n21`, the results for the Percent Effect in assay [1] and in assay [2] were 0.784% and -12.3%, respectively.

Turning to `COc1cccc(-n2c(C)cc(C(=O)O)c2C)c1`, the Percent Effect in assay [1] is -3.77%; in assay [2] it was 5.95%.

Regarding `CCc1nnc(CN2CCCC(c3cc(C(F)(F)F)[nH]n3)C2)o1` (stereo not given), the values for the Percent Effect in assay [1] and in assay [2] were 1.01% and -4.16%, respectively.

As to `COC(=O)N1C[C@H]2CC[C@@H]1CN(Cc1cscn1)C2`, the Percent Effect in assay [1] was -3.45%; in assay [2] it was 17.3%.

Turning to `Cc1nc(C)c(C(=O)NCCNC(=O)Cc2ccccc2)s1`, the Percent Effect in assay [1] was -1.6%; in assay [2], 11.1%.

Take `CC(C)c1nn(C)c(N2CCOCC2)c1CNCCS(C)(=O)=O`: the Percent Effect is -2.08% in assay [1] and -5.89% in assay [2].

For the molecule `O=C(C1SCCc2sccc21)N1CCC(O)CC1` (stereo not given), the results for the Percent Effect in assay [1] and in assay [2] were 5.25% and -25.1%, respectively.

With `CN(C)CCN1CCO[C@H]2CN(Cc3cnn(C)c3)C[C@H]21`, the Percent Effect in assay [1] was -1.31%; in assay [2], -7.4%.

Regarding `c1ccc(COC2CCN(c3cncc(-n4cccn4)n3)CC2)cc1`, the values for the Percent Effect in assay [1] and in assay [2] were -3.76% and -38.3%, respectively.

On to `CCc1noc(C(C)N2CCC(C(=O)Nc3cnn(CC)c3)CC2)n1` (stereo not given), for which the Percent Effect in assay [1] is -3.65%; in assay [2], -12.4%.

For `O=C(NC1CC1)[C@@H]1CCO[C@@H]2CCN(Cc3ccsc3)C[C@H]21`, the Percent Effect was 0.474% in assay [1] and -0.513% in assay [2].

For `Cc1cc(=O)n(CC(=O)NCC2CCCO2)c(-c2ccc(F)cc2)n1` (stereo not given), the Percent Effect in assay [1] is 5.94%; in assay [2] it was -51.4%.

These data come from ChEMBL document CHEMBL3988442, “University of Dundee, Small-Polar-MMV Screening Library” (2021).
